The source of these data is PubChem BioAssay (NCATS).

Values joined by “and” are separate entries in the source; they are usually repeats but may differ in a detail not shown here. Identical values can stand only once. Records with an inconclusive call do not appear. Active and inactive are the calls of the source. The call rests on the fitted dose curve; in most records, active means well fitted inhibition curve with a large enough effect in the signal ratio, with a control signal flat (not every such curve was filed as active); inconclusive means small, poorly fitted or top-dose-only effect, or effect the other way, or a change in a side signal; inactive means no such curve, though single readings can be large or run the other way; the % refers to the signal ratio.
On the % scale 0 is the no-effect control and ±100 the full control effect.

Tested on in one experiment: not listed separately
Nature of the experiment: qHTS assay for small molecule antagonists of retinoid X receptor alpha signaling (AID 588546). The settings on record: HEK293T RXRa-UAS-bla, beta-lactamase ratio, antagonist mode; measured here: W530 green channel, cytotoxicity proxy. In short, it runs like this: (§1)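 Beta-lactamase reporter inhibition, read as CCF4 fluorescence ratio (ex 405, em 460/530 nm) after 2 h at RT. HEK293T UAS-bla cells, 2500/well, were stimulated with 9-cis-RA at 500 or 100 nM final alongside test compound for 18 h at 37 C.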
Consider `CC(C)OC(=O)Nc1cccc(Cl)c1`, for which the max response is -4.63%.
Same read-out and setting: next, `CNC(=O)Oc1cccc2c1OC(C)(C)O2`: -10.6%.
Still for that read-out and setting: in the case of `CCS(=O)CCSP(=O)(OC)OC` (stereo unspecified) it was -0.327%; in that of `COP(N)(=O)SC` (stereo unspecified), -17.3% and -16.5%.
The same measure, in the same setting: in the case of `CC(C)(C)C(=O)C(Oc1ccc(Cl)cc1)n1cncn1` (stereo unspecified) it was 2.99% and 5.39%; in that of `CC(C)N1C(=O)c2ccccc2NS1(=O)=O`, -4.57%; in that of `O=C(O)COc1cc(Cl)c(Cl)cc1Cl`, 20.3%.
For `CCC(=O)Nc1ccc(Cl)c(Cl)c1`, the max response was -13.9%.
Same read-out and setting: in the case of `CNC(=O)CSP(=S)(OC)OC` it was 1.7%; in that of `N#Cc1c(Cl)cccc1Cl`, -15.4%.
Still for that read-out and setting: in the case of `COc1nc(NC(C)C)nc(NC(C)C)n1` it was -4.65%; in that of `CCc1cccc(C)c1N(C(=O)CCl)C(C)COC` (stereo unspecified), 0.387%.
On the same count and under the same terms, next, `CNC(=O)Oc1ccccc1OC(C)C`: -6.53%.

For another experiment, the target named is Retinoic acid receptor RXR-alpha (Homo sapiens) (UniProt P19793). The description is as above. The settings on record: HEK293T RXRa-UAS-bla, beta-lactamase ratio, antagonist mode. A digest of the protocol: as §1
Retinoic acid receptor RXR-alpha (Homo sapiens), sequence (P19793 whole entry, looked up): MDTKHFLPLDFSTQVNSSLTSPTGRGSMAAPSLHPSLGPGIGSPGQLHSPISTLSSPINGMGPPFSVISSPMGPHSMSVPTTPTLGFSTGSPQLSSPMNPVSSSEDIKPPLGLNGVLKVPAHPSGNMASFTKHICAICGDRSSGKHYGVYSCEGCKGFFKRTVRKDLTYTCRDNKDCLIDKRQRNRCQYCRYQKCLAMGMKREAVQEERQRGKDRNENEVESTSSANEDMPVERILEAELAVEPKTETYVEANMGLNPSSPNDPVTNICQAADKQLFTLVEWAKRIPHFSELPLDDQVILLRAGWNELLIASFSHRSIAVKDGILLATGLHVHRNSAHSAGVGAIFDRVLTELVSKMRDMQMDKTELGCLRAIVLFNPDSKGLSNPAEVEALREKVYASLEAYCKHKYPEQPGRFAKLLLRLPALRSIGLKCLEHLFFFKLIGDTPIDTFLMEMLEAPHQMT
On to `CNC(=O)Oc1cccc2c1OC(C)(C)O2`, for which the max response was -16.4% (inactive).
In the case of `CCS(=O)CCSP(=O)(OC)OC` (stereo unspecified), the max response is 8.07% (inactive).
Same read-out and setting: in the case of `COP(N)(=O)SC` (stereo unspecified) it was -4.89% (inactive) and -18.9% (inactive); in that of `CC(C)N1C(=O)c2ccccc2NS1(=O)=O`, 0.0964% (inactive).
The same measure, in the same setting: in the case of `O=C(O)COc1cc(Cl)c(Cl)cc1Cl` it was -33.7% (inactive); in that of `CCC(=O)Nc1ccc(Cl)c(Cl)c1`, -5.6% (inactive); in that of `N#Cc1c(Cl)cccc1Cl`, 2.12% (inactive).
Turning to `CNC(=O)Oc1ccccc1OC(C)C`, the max response was -31.5% (inactive).
